FBPA Giardia inh – qHTS Assay for Inhibitors of Fructose-1,6-bisphosphate Aldolase from Giardia Lamblia. purified Giardia FBPA. actives 0.71% (n = 290,000). A8B2U2. Potency, µM (doses to about 59.6 µM), without a hit: at the highest dose activity, negative = inhibition, most hits filed as inhibitors. AID 2451, 2010; further: on the % scale 0 is the no-effect control and ±100 the full control effect; nearly all actives have a fitted effect of over 55% in size
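Giardia FBPA (40 nM reagent) was preincubated 10 min at RT with compound (up to 57.5 uM final), then substrate plus GAPDH/TPI/NAD/arsenate coupling system with diaphorase/resazurin was added; resorufin fluorescence (525/598 nm) was read after 20 min.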
NS1 function inh – qHTS Assay for Inhibitors of Influenza NS1 Protein Function | actives 0.4% (n = 270,000) | Potency, µM (highest dose often 46.1 µM), without a hit: at the top dose activity, positive = more growth | AID 2326, 2010; calls by dose curve; further: actives are rising curves; nearly all actives have a fitted effect of over 50% in size
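S. cerevisiae expressing influenza A NS1, grown in glucose, washed, then diluted 1:100 into pH 6.0 -URA galactose medium with 23 nl compound. Growth recovery read as OD600; NS1-free strain serves as control.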
TbPYK inhibitor – qHTS of Trypanosoma Brucei Inhibitors; TbPYK enzyme, Kinase-Glo Plus ATP luminescence, 45 min; Potency, µM (top dose mostly 76.8 µM), for the others: top-dose activity, negative = inhibition, hits mostly inhibitors; actives 0.12% (n = 410,000); AID 624173, 2012; further: on the % scale 0 is the no-effect control and ±100 the full control effect; nearly all actives have a fitted effect of over 50% in size
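Glycolytic pyruvate kinase of T. brucei was incubated with substrate, test compound and 130 uM ADP for 45 minutes at room temperature. Luminescent Kinase-Glo Plus signal was measured after 10 minutes.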
AMA1-RON2 inh – qHTS for Inhibitors of AMA1-RON; Towards Development of Antimalarial Drug Lead: Primary Screen | Plasmodium falciparum AMA1 (3D7) - RON2 peptide interaction | AlphaScreen AMA1-biotinylated RON2 peptide binding | Potency, µM (doses to about 58.2 µM), inactives show at the top dose activity change, negative = inhibition, usual class: inhibitors | actives 0.2% (n = 360,000);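 further: 0% = vehicle wells and -100% = peptide control; nearly all actives have a fitted effect of over 45% in size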
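AMA1 (3D7) with his tag at 25 nM final met compounds first, then biotinylated RON2 peptide at 25 nM; detection used donor plus acceptor beads, 10 µg/mL apiece, read by AlphaScreen after 30 min at room temperature.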
LmPK inh – qHTS Assay for Inhibitors of Leishmania Mexicana Pyruvate Kinase (LmPK); Q27686; Potency, µM (doses to about 57.5 µM), for the others: at the top dose activity change, negative = inhibition, hits mostly inhibitors; actives 0.37% (n = 290,000); purified LmPK, Kinase-Glo ATP luminescence, 1 h; AID 1721, 2009; further: on the % scale 0 is the no-effect control and ±100 the full control effect
Target sequence (Q27686 whole entry, looked up): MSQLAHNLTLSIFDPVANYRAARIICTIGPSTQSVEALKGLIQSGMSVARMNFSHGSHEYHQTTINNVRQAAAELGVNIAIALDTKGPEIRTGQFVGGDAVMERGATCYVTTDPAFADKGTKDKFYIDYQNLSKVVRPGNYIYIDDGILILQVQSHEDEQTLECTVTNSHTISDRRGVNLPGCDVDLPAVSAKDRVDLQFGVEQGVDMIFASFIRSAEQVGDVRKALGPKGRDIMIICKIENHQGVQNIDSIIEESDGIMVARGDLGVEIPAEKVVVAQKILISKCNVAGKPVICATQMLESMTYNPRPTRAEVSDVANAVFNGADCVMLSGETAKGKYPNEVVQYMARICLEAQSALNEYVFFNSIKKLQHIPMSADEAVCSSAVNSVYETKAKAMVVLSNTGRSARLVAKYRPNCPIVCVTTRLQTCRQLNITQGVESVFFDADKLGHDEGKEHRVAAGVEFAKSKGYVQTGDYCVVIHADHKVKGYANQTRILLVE
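Kinase-Glo luminescence read after 1 h RT reaction of 0.1 nM LmPK with 0.5 mM PEP and 0.1 mM ADP. Activity scaled between uninhibited and enzyme-free controls.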
The depositor's hits bear a star; ? = inconclusive; nt = no result given; [ ] = remark or other dose. Shown are actives, neighbours in structure and some others; about 1.2% of the full set was active somewhere. Unless noted, the call rests on the fitted dose curve; in most records, active means well fitted curve in the direction sought with a large enough effect; inconclusive means small, poorly fitted or top-dose-only effect, or another doubt; inactive means no such curve, though single readings can be large; an effect the other way counts as inactive or inconclusive. Potency means the concentration at half of the fitted maximal effect.

SMILES	FBPA Giardia inh	NS1 function inh	TbPYK inhibitor	AMA1-RON2 inh	LmPK inh
O=C(CSc1ccc2ccccc2c1)NCCc1ccc(O)c(O)c1	-29.3%	nt	31.6µM*	-16.3%	-0.6%
CC1=C(C)C(=O)N(c2ccccn2)C1=O	-9.0%	-3.7%	-6.5%	2.6%	-0.6%
COC(=O)C1=C(C)NC(C)=C(C(=O)OCC(C)C)C1c1ccccc1[N+](=O)[O-] (stereo unspecified)	nt	nt	?	14.1µM*	nt
COc1ccc(C(=O)N2CCC(c3nc(-c4ccc(S(=O)(=O)N5CCCC5)cc4)no3)CC2)cc1	nt	nt	0.0%	nt	nt
CCOC(=O)Cc1csc(NC(=S)NC(=O)c2ccc(Cl)cc2)n1	?	-11.3%	1.9%	17.8%	-13.8%
CC1CN(Cc2c(O)ccc3c(=O)c(-c4ccccc4)coc23)CC(C)O1 (stereo unspecified)	0.4%	-1.6%	-3.8%	-6.3%	-5.6%
O=C(c1cccc(F)c1)N1CCC[C@@]2(CCN(C(c3ccccc3)c3ccccc3)C2)C1	-5.6%	nt	-8.6%	nt	nt
c1ccc2c(c1)CCN(c1nc3cc4c(cc3s1)OCCO4)C2	?	-143.5%	-29.7%	-24.8%	22.4µM*
Cc1nc2sc(-c3ccccc3)cc2c(=O)n1N	2.4%	-10.1%	?	38.0%	7.08µM*
O=c1c2ccccc2sn1-c1ccc(S(=O)(=O)N2CCCC2)cc1	-23.0%	-6.0%	6.31µM*	8.5%	9.0%
CN(C)c1cc2c(c(N(C)C)c1)C(=O)c1ccccc1C2=O	5.1%	-14.8%	-9.6%	17.8µM*	-22.8%
C/C=C/c1cc(CN2CCN(c3ccc(OC)cc3)CC2)c(O)c(OC)c1	-11.0%	nt	2.0%	22.4µM*	-2.3%
Cc1cccc(C)c1Nc1n[nH]c(=S)s1	nt	nt	12.6µM*	145.4%	nt
Cc1ccc(N=Cc2cc(Cc3ccccc3Cl)cc([N+](=O)[O-])c2O)c(O)c1	?	nt	-3.2%	10µM*	-4.6%
CCOc1ccc(CCNC(=O)CCn2c(=O)c3cccn3c3ccc(F)cc32)cc1	nt	nt	-0.9%	nt	nt
O=C(NNc1ccccc1[N+](=O)[O-])Nc1ccc(Cl)c(Cl)c1	-24.8%	-46.5%	2.0%	-8.1%	-0.7%
COc1cc(/C=C2/C(=O)c3cccc([N+](=O)[O-])c3C2=O)c(Br)cc1O	-29.6%	0.8%	?	?	14.1µM*
CC[C@@H](O)C(C[C@@H](C)N(C)C)(c1ccccc1)c1ccccc1	nt	nt	-7.7%[157 µM]	nt	nt
COc1cc(/C=N/n2cc(-c3ccccc3)[nH]c2=S)cc(OC)c1O	-7.7%	2.6%	1.12µM*	67.4%	2.51µM*
COc1cc2c(cc1NC(=O)c1ccc3c(c1)OCO3)oc1ccccc12	3.3%	-12.0%	0.7%	-2.5%	-10.0%
S=c1[nH]ncn1/N=C/c1cccc(Oc2ccccc2)c1	22.8%	-78.2%	?	0.0%	10µM*
Cc1nc(NC(=O)c2ccco2)sc1C(=O)O	-5.7%	-7.4%	25.1µM*	-4.4%	25.1µM*
O=[N+]([O-])c1ccc(/C=N/Nc2ncccc2[N+](=O)[O-])s1	nt	nt	-20.1%	-4.6%	nt
O=C(O)c1cccc(COc2ccccc2Cl)c1	?	-90.8%	-17.3%	-4.1%	14.1µM*
CCCN1C(=O)c2cc(C(=O)Nc3ccc(OC)cc3OC)ccc2C1Nc1ccc(OC)cc1OC (stereo unspecified)	-15.4%	nt	-4.2%	14.1µM*	15.6%
SMILES	FBPA Giardia inh	NS1 function inh	TbPYK inhibitor	AMA1-RON2 inh	LmPK inh
CC1=Nc2cc(C(=O)NCc3ccccc3Cl)ccc2Sc2c(C)ccc(C)c21	nt	nt	-4.5%	nt	nt
COc1cc(OC)c(NC(=O)C(C)n2nc(-c3ccc(C)c(C)c3)ccc2=O)cc1Cl (stereo unspecified)	nt	nt	-0.9%	nt	nt
CCCc1sc(N/N=C/c2ccccn2)nc1-c1ccc(F)cc1	-16.6%	12.4%	-17.3%	-11.8%	0.7%
CN(c1ccccc1)c1ccc(/C=N/N2CCOCC2)cc1	2.9%	-5.7%	-9.0%	11.2µM*	-3.2%
Cc1cc2ncc(-c3ccccc3)nc2cc1C	8.3%	-12.9%	-9.0%	-3.3%	-30.0%
CC(CN1CCOCC1)C(Cc1ccccc1)(Cc1ccccc1)C(=O)N1CCCC1 (stereo unspecified)	nt	nt	-12.1%[157 µM]	nt	nt
Nc1nc(-c2nn(Cc3ccccc3F)c3ncccc23)ncc1C1CC1	11.6%	nt	nt	nt	nt
O=C(NCC1CCCO1)c1csc(Nc2cccc3ccccc23)n1 (stereo unspecified)	16.1%	-4.6%	4.1%	-7.1%	14.1µM*
Cc1c(Cl)c(-c2n[nH]c(=S)n2-c2ccccc2)nn1C	-8.2%	2.9%	2.82µM*	-1.4%	-11.6%
O=C(O)c1cc(=O)c2cc(Cl)ccc2[nH]1	1.2%	nt	nt	nt	nt
Nc1nnc(SCC(=O)Nc2cccc(S(=O)(=O)N3CCCCC3)c2)s1	nt	nt	-4.8%	11.8%	nt
O=C(CSc1ccc(-c2ccccn2)nn1)c1ccc([N+](=O)[O-])cc1	?	nt	-3.3%	12.6µM*	4.3%
CC1COCC(C)N1C1=C(Cl)C(=O)c2ccccc2C1=O (stereo unspecified)	nt	nt	22.4µM*	?	nt
CC(=O)NCCNc1ccnc(-c2ccccc2C)n1	-0.9%	nt	nt	nt	nt
CNS(=O)(=O)c1cc(N(C)S(=O)(=O)c2ccc(C)cc2)c(C)cc1C	-2.3%	1.1%	-6.3%	-3.7%	4.0%
O=C(/C=C/c1ccc(Cl)c([N+](=O)[O-])c1)Nc1ccc(NC(=O)c2ccco2)cc1	8.2%	2.2%	-4.0%	-2.9%	-0.1%
C#C[C@]1(O)CC[C@@H]2[C@H]3CCC4=CC(=O)CC[C@H]4[C@H]3C(=C)C[C@@]21CC	nt	nt	-6.2%	nt	nt
C/C(CCc1ccco1)=N\NC(=O)CNc1cccc2ccccc12	19.9µM*	nt	4.4%	0.0%	12.5%[11.5 µM]
COc1cccc(C(=O)O/N=C(\N)c2ccccn2)c1	11.3%	-31.8%	?	60.6%	14.1µM*
Oc1cc2c(cc1CN1CCN(c3ccccc3)CC1)CCC2	-1.8%	-4.3%	0.5%	28.3%	4.2%
CC1(C)CCC(c2ccc(Cl)cc2)=C(CN2CCN(c3ccc(C(=O)NS(=O)(=O)c4ccc(N[C@H](CCN5CCOCC5)CSc5ccccc5)c(S(=O)(=O)C(F)(F)F)c4)cc3)CC2)C1	nt	nt	0.0%	nt	nt
COc1cc(N(C)C)cc(CN(C)CCc2ccc([N+](=O)[O-])cc2)c1O	7.92µM*	nt	nt	nt	nt
O=C(c1cc(-c2ccco2)nn1-c1cccc(Cl)c1)N1CCCCC1	1.5%	-13.4%	10µM*	-8.9%	-25.3%
CCOc1ccc(S(=O)(=O)Nc2cc(SCC(=O)O)c(O)c3ccccc23)cc1	6.31µM*	-103.1%	?	?	20µM*

Screening results as filed in PubChem.
